Source: PubChem BioAssay (NCATS)
Inconclusive results are not listed. The source made the active and inactive calls. The call rests on the fitted dose curve; in most records, active means well fitted inhibition curve with a large enough effect; inconclusive means small, poorly fitted or top-dose-only effect; inactive means flat fitted curve, though single readings scatter.

What was measured:
[1] = qHTS profiling for inhibitors of Plasmodium falciparum proliferation (AID 504749);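 on activity, negative = inhibition: 0% = DMSO vehicle and full inhibition = artemisinin control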; on all read-outs here: nearly all actives have a fitted effect of over 60% in size; details: P. falciparum in erythrocytes, SYBR Green DNA, 72 h; for activity, negative = inhibition: at 28.7 µM (top of the series)
How it was run: (§1)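 Each compound contacts P. falciparum-infected red blood cells for 72 h at 37 C; lysis buffer (Tris, EDTA, saponin, Triton X, SYBR Green I) is added and fluorescence measured next morning; values normalized to controls.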

3D7 = test: as above; details: P. falciparum in erythrocytes, SYBR Green DNA, 72 h; series mostly up to 28.7 µM
How it was run: as §1

7G8 = test: as above; details: P. falciparum in erythrocytes, SYBR Green DNA, 72 h; series mostly up to 28.7 µM
How it was run: as §1
Potency means the concentration at half of the fitted maximal effect.

Nc1ccccc1C(=O)O
inactive: activity, negative = inhibition ([1]; parasite line A) 15.6% | activity, negative = inhibition ([1]; parasite line B) 4.96% | Potency (3D7) | Potency (7G8)

CCC(C)(C)c1ccc(O)cc1
inactive: activity, negative = inhibition ([1]; parasite line A) 2.92% | activity, negative = inhibition ([1]; parasite line B) 14.5% | Potency (3D7) | Potency (7G8)

COC(=O)C(c1ccccc1)C1CCCCN1 (configuration not stated)
inactive: activity, negative = inhibition ([1]; parasite line A) 10.8% | activity, negative = inhibition ([1]; parasite line B) 13.8% | Potency (3D7)

CC(C)NC(C)C
inactive: activity, negative = inhibition ([1]; parasite line A) 6.47% | activity, negative = inhibition ([1]; parasite line B) 12.2% | Potency (3D7) | Potency (7G8)

CCCCCCC(=O)CCCCCC/C=C/C[C@@H](O)[C@H](O)[C@@](N)(CO)C(=O)O
inactive: activity, negative = inhibition ([1]; parasite line A) 16.1% | activity, negative = inhibition ([1]; parasite line B) 7.92% | Potency (3D7) | Potency (7G8)

C=CCN1C[C@H](C)N([C@H](c2ccc(C(=O)N(CC)CC)cc2)c2cccc(OC)c2)C[C@H]1C
active: Potency ([1]; parasite line A) 10 µM | Potency (7G8) 5.01 µM

CCOC(=O)CC(SP(=S)(OC)OC)C(=O)OCC (configuration not stated)
inactive: activity, negative = inhibition ([1]; parasite line A) 10.2% | activity, negative = inhibition ([1]; parasite line B) -3.96% | Potency (3D7) | Potency (7G8)

Clc1ccc(C(c2ccc(Cl)cc2)C(Cl)(Cl)Cl)cc1
active: Potency (7G8) 8.91 µM
inactive: activity, negative = inhibition ([1]; parasite line A) 4.12%

c1ccc2c(c1)sc1ccccc12
inactive: activity, negative = inhibition ([1]; parasite line A) -4.2% | Potency (3D7) | Potency (7G8)

CN1CCC(O)(c2ccc(F)cc2)C(C(=O)c2ccc(F)cc2)C1 (configuration not stated)
inactive: activity, negative = inhibition ([1]; parasite line A) -7.61% | activity, negative = inhibition ([1]; parasite line B) -4.09% | Potency (3D7) | Potency (7G8)

CC(C)(C)NCC(O)c1cc(Cl)c(N)c(C(F)(F)F)c1 (configuration not stated)
active: Potency ([1]; parasite line A) 14.1 µM | Potency ([1]; parasite line B) 4.47 µM | Potency (7G8) 4.47 µM
inactive: Potency (3D7)

CCCCCCCCCC(=O)O[C@H]1CC[C@H]2[C@@H]3CCC4=CC(=O)CC[C@@H]4[C@H]3CC[C@]12C
inactive: activity, negative = inhibition ([1]; parasite line A) 6.57% | activity, negative = inhibition ([1]; parasite line B) 11.7% | Potency (3D7) | Potency (7G8)
